In PubChem BioAssay (Tox21):
A number with no mark means an inactive call. Results filed as inconclusive are left out. Calls of active or inactive are those of the source. Calls follow the shape of the full dose curve.

These compounds were tested against Acetylcholinesterase (Homo sapiens) (UniProt P22303) (assay: Acetylcholinesterase (AChE) small molecule antagonists: fluorescence cell-based qHTS assay (AID 1347398; also: nearly all actives have a fitted effect of over 50% in size; also: potency is read from the fitted curve at half-maximal effect)). Settings: SH-SY5Y cells; Potency: AChE activity; outcome: AChE activity; series mostly up to 115 µM; activity change, negative = inhibition: at the top concentration.
Summary of the method: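 SH-SY5Y, 2,000 cells/well, attached overnight; cmpd 30 min 37 C; acetylthiocholine/Thiolite Green cocktail 40 min RT; fluorescence Ex/Em 490/520 nm.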
% is scaled to controls: 0 for no effect and ±100 for the full control effect.

Acetylcholinesterase (Homo sapiens), sequence (P22303 whole entry, looked up): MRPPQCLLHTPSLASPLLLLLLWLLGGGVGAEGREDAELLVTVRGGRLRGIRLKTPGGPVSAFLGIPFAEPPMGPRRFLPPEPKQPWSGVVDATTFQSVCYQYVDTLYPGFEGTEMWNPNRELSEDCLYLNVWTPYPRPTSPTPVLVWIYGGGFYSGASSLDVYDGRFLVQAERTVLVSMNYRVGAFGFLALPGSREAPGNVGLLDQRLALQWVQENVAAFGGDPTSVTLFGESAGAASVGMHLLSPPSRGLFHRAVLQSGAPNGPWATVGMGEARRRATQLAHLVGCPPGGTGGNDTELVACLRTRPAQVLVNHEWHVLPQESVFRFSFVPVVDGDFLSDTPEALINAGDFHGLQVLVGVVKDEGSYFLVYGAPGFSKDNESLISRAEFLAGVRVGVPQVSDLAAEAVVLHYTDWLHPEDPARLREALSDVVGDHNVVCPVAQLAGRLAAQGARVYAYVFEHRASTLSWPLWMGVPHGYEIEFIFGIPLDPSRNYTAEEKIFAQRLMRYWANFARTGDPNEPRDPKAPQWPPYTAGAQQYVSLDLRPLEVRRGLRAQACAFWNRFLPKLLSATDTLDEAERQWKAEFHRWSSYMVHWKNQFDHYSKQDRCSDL

| Compound | activity change, negative = inhibition | Potency |
| --- | --- | --- |
| O=C(O)c1ccc(O)cc1O | -2.88% | – |
| C1CCCC1 | 1.48% | – |
| CCCCCC1Nc2cc(C(F)(F)F)c(S(N)(=O)=O)cc2S(=O)(=O)N1 (stereo unspecified) | – | 9.77 µM (active) |
| NCCNCCN | – | inactive |
| CCN(CC)C(=O)c1cccc(C)c1 | – | inactive |
| O=Cc1ccc(C(=O)O)cc1 | 4.45% | – |
| C=CCNCC=C | – | inactive |
| Brc1ccccn1 | 7.17% | – |
| C=C[C@](C)(O)CC[C@@H]1[C@@]2(C)CCCC(C)(C)[C@@H]2CC[C@@]1(C)O | -6.08% | – |
| O=C(OCC1(COC(=O)c2cccnc2)CCCC(COC(=O)c2cccnc2)(COC(=O)c2cccnc2)C1O)c1cccnc1 | 5.37% [at 53.7 µM] | – |
| CCCCCCCCCCCCCOC(=O)CCSCCC(=O)OCCCCCCCCCCCCC | -0.492% [at 23.8 µM] | – |
| Nc1ccc(/C=C/c2ccc(N)cc2S(=O)(=O)O)c(S(=O)(=O)O)c1 | 2.35% [at 0.439 µM] | – |
| CCN(Cc1cccc(S(=O)(=O)O)c1)c1ccc(C(=C2C=CC(=[N+](CC)Cc3cccc(S(=O)(=O)O)c3)C=C2)c2ccccc2S(=O)(=O)[O-])cc1 | -20.9% [at 53.7 µM] | – |
| CC(=O)O[C@@H]1CC2C3CCc4cc(OC(=O)c5ccccc5)ccc4C3CCC2(C)[C@H]1OC(C)=O (stereo partly specified) | 4.32% [at 53.7 µM] | – |
| CC(c1cc(C(C)(C)C)cc(C(C)(C)C)c1O)c1cc(C(C)(C)C)cc(C(C)(C)C)c1O | -5.19% | – |
| C=C(C)C(=O)OCCC[Si](OC)(OC)OC | – | inactive |

What follows are compounds tested against Acetylcholinesterase (Homo sapiens) (UniProt P22303) (assay: Acetylcholinesterase (AChE) small molecule antagonists: enzyme-based qHTS assay with human liver microsomes (AID 1347399; also: nearly all actives have a fitted effect of over 60% in size)). Settings: Potency: qHTS inhibition; outcome: qHTS inhibition; series mostly up to 115 µM; activity change, negative = inhibition: at the top concentration.
Summary of the method: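 Recombinant human AChE (50 mU/mL in the enzyme mix) and human liver microsomes (0.25 mg/mL final) were preincubated with compound and NADPH (0.25 mg/mL final) for 30 min at 37 C. Acetylthiocholine/DTNB was then added; thiocholine was read colorimetrically after 10 min at room temperature.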

| Compound | activity change, negative = inhibition | Potency |
| --- | --- | --- |
| CCCCC(=O)N(C)C | -1.18% | – |
| C=C(C)[C@@H]1CC=C(C)C(=O)C1 | -3.2% | – |
| Oc1c(I)cc(Cl)c2cccnc12 | – | inactive |
| CCOC(=O)CC(=O)OCC | – | inactive |
| Sc1nc(S)nc(S)n1 | 0.138% [at 53 µM] | – |
| CC(c1cc2ccccc2s1)N(O)C(N)=O (stereo unspecified) | – | inactive |
| Cc1cc(C)c(S(=O)(=O)O)cc1N=Nc1cc(S(=O)(=O)O)c2ccccc2c1O | 7.69% | – |
| O=C(O)[C@H](O)[C@@H](O)[C@H](O[C@@H]1O[C@H](CO)[C@H](O)[C@H](O)[C@H]1O)[C@H](O)CO | -4.62% [at 53 µM] | – |
| CCCCCC1CCC(=O)O1 (stereo unspecified) | 2.19% | – |
| Nc1c(Cl)cc(Cl)cc1[N+](=O)[O-] | 4.77% | – |
| CCCCC(CC)CN1CN(CC(CC)CCCC)CC(C)(N)C1 (stereo unspecified) | -0.168% [at 53 µM] | – |
| COc1cc(C(=S)N2CCOCC2)ccc1O | 0.79% [at 53 µM] | – |
| O=C1O[C@H](CO)[C@@H](O)[C@H](O)[C@H]1O | – | inactive |
| C=C[Si](C)(C)Cl | -5.99% [at 10.5 µM] | – |
| CCc1ccccc1O | – | inactive |
| C#C[C@]1(O)CC[C@H]2[C@@H]3CCC4=Cc5oncc5C[C@]4(C)[C@H]3CC[C@@]21C | – | inactive |
| COC(=O)c1cccc(C(=O)OC)c1 | – | inactive |
| CC1COC(=O)O1 (stereo unspecified) | – | inactive |
| CC(=O)C1=C(C)[C@@H]2C[C@@]3(C1)[C@H](C)CC[C@H]3C2(C)C | – | inactive |
| O=C(O)c1ccc(O)cc1 | – | inactive |

| Compound | activity change, negative = inhibition | Potency |
| --- | --- | --- |
| Fc1ccc(C(c2ccc(F)cc2)N2CCNCC2)cc1 | -1.47% [at 53 µM] | – |
| CCCCCCCCCCOS(=O)(=O)O | -0.153% | – |
| CC(C)c1ccc(C(C)C)cc1 | – | inactive |
| CCCCCCCCCCCc1ccccc1 | 0.171% | – |
| O=C(O)c1ccc(O)cc1O | -1.93% | – |
| C1CCCC1 | -0.991% | – |
| CCCCCC1Nc2cc(C(F)(F)F)c(S(N)(=O)=O)cc2S(=O)(=O)N1 (stereo unspecified) | -15% [at 53 µM] | – |
| NCCNCCN | – | inactive |
| CCN(CC)C(=O)c1cccc(C)c1 | – | inactive |
| O=Cc1ccc(C(=O)O)cc1 | -1.46% | – |
| C=CCNCC=C | – | inactive |
| Brc1ccccn1 | -0.319% | – |
| C=C[C@](C)(O)CC[C@@H]1[C@@]2(C)CCCC(C)(C)[C@@H]2CC[C@@]1(C)O | 0.373% | – |
| O=C(OCC1(COC(=O)c2cccnc2)CCCC(COC(=O)c2cccnc2)(COC(=O)c2cccnc2)C1O)c1cccnc1 | -0.336% [at 53 µM] | – |
| CCCCCCCCCCCCCOC(=O)CCSCCC(=O)OCCCCCCCCCCCCC | 0.346% [at 23.6 µM] | – |
| Nc1ccc(/C=C/c2ccc(N)cc2S(=O)(=O)O)c(S(=O)(=O)O)c1 | -0.084% [at 0.435 µM] | – |
| CCN(Cc1cccc(S(=O)(=O)O)c1)c1ccc(C(=C2C=CC(=[N+](CC)Cc3cccc(S(=O)(=O)O)c3)C=C2)c2ccccc2S(=O)(=O)[O-])cc1 | 16.2% [at 53 µM] | – |
| CC(=O)O[C@@H]1CC2C3CCc4cc(OC(=O)c5ccccc5)ccc4C3CCC2(C)[C@H]1OC(C)=O (stereo partly specified) | 0.184% [at 53 µM] | – |
| CC(c1cc(C(C)(C)C)cc(C(C)(C)C)c1O)c1cc(C(C)(C)C)cc(C(C)(C)C)c1O | 2% | – |
| C=C(C)C(=O)OCCC[Si](OC)(OC)OC | – | inactive |
